# Vaccinia mCherry: qHTS for Stage-Specific Inhibitors of Vaccinia Orthopoxvirus: mCherry Reporter Primary qHTS; 310,000 tested, 0.63% active; Potency, µM (top dose mostly 36.5 µM), for inactives: at the highest dose activity change, negative = inhibition, actives largely listed as inhibitors; Vaccinia virus mCherry reporter infection, fluorescence; calls by dose curve; tested in A549 cells; also: potency is read from the fitted curve at half-maximal effect; % is scaled to controls: 0 for no effect and ±100 for the full control effect; nearly all actives have a fitted effect of over 35% in size
# CHX counter: Cycloheximide Counterscreen for Small Molecule Inhibitors of Shiga Toxin; max response, %; AID 2314, 2010; cell reporter, cycloheximide protein synthesis inhibition counterscreen; 300,000 tested, 12% active; in the data active = max response mostly above about 13%, no sharp cut-off; inactive = mostly below about 14%; also: read at 38.3 µM for the half of the compounds with a filed dose; 0% is about no effect
# VACV Venus inh: qHTS for Stage-Specific Inhibitors of Vaccinia Orthopoxvirus: Venus Reporter Primary qHTS; 330,000 tested, 0.46% active; Vaccinia virus Venus reporter expression, fluorescence; Potency, µM (doses to about 36.5 µM), for the others: at the top dose activity change, negative = inhibition, most hits filed as inhibitors; AID 720580, 2013; calls by dose curve; tested in A549 cells; also: potency is read from the fitted curve at half-maximal effect; % is scaled to controls: 0 for no effect and ±100 for the full control effect; nearly all actives have a fitted effect of over 30% in size
# Shiga inhibitor: A qHTS for Small Molecule Inhibitors of Shiga Toxin. Vero cells, Shiga toxin protein synthesis inhibition reporter. inhibition, % at 38.7 µM. 290,000 tested, 9.2% active. AID 2315, 2010; in the data active = inhibition mostly above about 28%, no sharp cut-off; inactive = mostly below about 43%; also: 0% is about no effect
# Lassa entry inh: qHTS for Inhibitors of binding or entry into cells for Lassa Virus; Lassa virus pseudotype entry inhibition, cell reporter; Potency, µM (highest dose often 37.9 µM), for the others: top-dose activity change, negative = inhibition, usual class: inhibitors; 300,000 tested, 1.2% active; AID 540256, 2011; calls by dose curve; tested in HEK293 cells; also: potency is read from the fitted curve at half-maximal effect; % is scaled to controls: 0 for no effect and ±100 for the full control effect; nearly all actives have a fitted effect of over 50% in size
# Marburg entry inh: qHTS for inhibitors of binding or entry into cells for Marburg Virus; Marburg virus pseudotyped entry inhibition, cell reporter; Potency, µM (top dose mostly 37.8 µM), for the others: at the highest dose activity change, negative = inhibition, usual class: inhibitors; 300,000 tested, 1.8% active; calls by dose curve; tested in HEK293 cells; also: potency is read from the fitted curve at half-maximal effect; % is scaled to controls: 0 for no effect and ±100 for the full control effect
# Starred values were filed as active, the others as inactive; i = inactive; ? = inconclusive; . = no result shown; [ ] = remark or other dose. The full list was thinned out, with hits kept by preference.
SMILES,Vaccinia mCherry,CHX counter,VACV Venus inh,Shiga inhibitor,Lassa entry inh,Marburg entry inh
CC(C)C(=O)NC(=S)NCC(=O)c1ccccc1,-15.1%,29.1*,-16.1%,25.7,15.7%,-1.3%
CC(=O)c1ccc(N2CCN(C(=O)C3CCC3)CC2)cc1,.,14.4*,.,-5.7,0.9%,3.6%
CCN1C(=O)c2cccc3c(S(=O)(=O)N(C(=O)c4cccnc4)c4ccc(OC)cc4)ccc1c23,-26.5%,0.9,?,-3.0,-19.6%,?
Cc1ccc(Cn2ccsc2=NC(=O)CCl)cc1,.,32.1*,.,44.6*,.,.
O=C(NCCN1C(=O)S/C(=C/c2cccnc2)C1=O)C1CC(=O)N(Cc2ccccc2)C1 (stereo not given),.,-1.9,.,-6.0,-17.7%,-6.9%
Cn1c(=O)c(=O)n(C)c2cc(S(=O)(=O)Nc3ccc4c(c3)OCCO4)ccc21,.,61.6*,.,115.2*,-0.8%,8.9%
COc1cccc(NC(=O)c2cccc(OC)c2OC)c1,-15.1%,69.8*,-10.5%,125.1*,?,-26.8%
Clc1cccc(-c2cc3nc4c(c(N5CCNCC5)n3n2)CCCC4)c1,.,31.4*,.,43.0,.,.
Cc1ccc(Nc2cc(C)nc3c(C)cccc23)cc1,?,6.7,-15.3%,-4.2,3.2%[46.1 µM],10µM*
O=C(OCc1nnc(-c2ccccc2)o1)c1ccccc1,0.9%,29.5*,5.2%,89.6*,.,1.7%[46.1 µM]
C#CCOCCOCCOCCNc1nc(N2CCN(C(=O)CCCCCCCCCCNC(=O)[C@@H](CCSC)n3cc(CCO)nn3)CC2)nc(N2CCN(C(=O)CCCCCCCCCCNC(=O)[C@@H]([C@H](C)O)n3cc(C)nn3)CC2)n1,-0.6%,.,?,.,.,.
COc1cc(/C=C(/C#N)c2nc3ccccc3c(=O)[nH]2)ccc1O,-0.1%,-6.3,16.0%,13.7,-2.0%,28.2%
Cc1nc([N+](=O)[O-])c(Br)n1CC(=O)c1ccc(Br)cc1,.,0.8,.,-19.6,-2.0%,?
CSc1ccccc1C(=O)Nc1ccc2c(c1)CCC2,-26.8%,20.9,-4.2%,41.1*,-13.7%[46.1 µM],?
Cc1ccc2c(=O)cc(C(=O)Nc3ccc(S(=O)(=O)Nc4ncccn4)cc3)oc2c1C,3.0%,.,7.5%,.,5.7%[46.1 µM],6.1%[46.1 µM]
O=C(Nc1cc(Cl)ccc1Cl)C1CC(=O)N(c2ccc(Br)cc2)C1 (stereo not given),.,-6.8,.,-10.8,-30.5%,?
Cc1ccc(-c2cc(C(=O)N/N=C/c3ccoc3)c3ccccc3n2)cc1,.,18.6,.,-3.6,.,.
CCCOc1ccc(/C(O)=C2/C(=O)C(=O)N(CCCn3ccnc3)C2c2cccs2)cc1 (stereo not given),.,15.7*,.,13.1,.,1.6%
O=C1COc2ccc(C(=O)C[n+]3cccc(O)c3)cc2N1,-13.1%,-2.2,3.2%,-2.9,0.0%,-0.1%[46.1 µM]
Cc1cc(C)c2c(n1)nn1c(NCCCn3ccnc3)cc(C)nc21,.,-5.3,.,3.2,.,.
CC(=O)c1ccc(N2CCN(C(=S)NCCCN(C)C)CC2)cc1,-10.9%,-2.0,-10.2%,15.0,-4.1%[46.1 µM],3.1%[46.1 µM]
O=C(c1cccs1)c1coc2ccc(O)c(CN(CCO)CCO)c12,.,17.4*,.,63.0*,-3.6%,14.5%
O=C1C2C3C=CC(CO)(O3)C2C(=O)N1c1ccc(-c2ccccc2)cc1 (stereo not given),.,23.0*,.,45.7,.,.
Cc1ccc(/C=N/n2nnnc2N)cc1,-2.1%,.,-2.6%,.,3.7%[46.1 µM],?
C[C@H](CO)N1C[C@H](C)[C@@H](CN(C)C)Oc2c(NC(=O)CCC(F)(F)F)cccc2C1=O,i,.,-10.9%,.,.,.
SMILES,Vaccinia mCherry,CHX counter,VACV Venus inh,Shiga inhibitor,Lassa entry inh,Marburg entry inh
O=C(O)c1ccc2c(c1)OCO2,-20.0%,.,-1.5%,.,.,.
NNC(=O)c1cn2ccccc2n1,.,29.0*,.,59.6*,29.5%,?
CCc1ccc(OCc2nnc(SCC(=O)NC3CCCCC3)o2)cc1,8.0%,19.7,0.8%,46.7*,.,-5.5%[46.1 µM]
Cc1ccc(C2=Nc3ccc(Br)cc3C(c3ccncc3)=NN2)cc1,i,28.4*,-7.4%,69.8,3.1%,?
CC(C)(C)c1nnc(NC(=O)c2cccnc2)s1,i,21.4*,-11.1%,27.8,.,.
Cc1cc2c(c(=O)o1)C1O[C@](CCCCN3C(=O)c4ccccc4C3=O)(Cc3cc(C#N)ccc31)O2,.,-1.5,.,i,.,.
CCCn1c(CCC(=O)Nc2cc(Cl)c(OC)cc2OC)nc2cccnc21,-5.5%,.,-8.1%,.,2.3%[46.1 µM],?
Cn1c(=O)c2c(nc(CN3CCN(CCO)CC3)n2Cc2ccccc2Cl)n(C)c1=O,i,1.1,-8.8%,-2.6,.,.
CC1(C(=O)Nc2ccc3c(c2)OCO3)CCN1C(=O)CCC1CCCC1 (stereo not given),6.6%,.,-3.4%,.,.,.
Nc1cccc(/C=C/c2ccncc2)c1,i,19.6*,-16.6%,58.7*,.,.
COc1ccccc1NC(=O)CN1CCN(CC(=O)Nc2ccc(OCc3ccccc3)cc2)CC1,.,19.6*,?,18.5,11.2µM*,?
COC(=O)c1ccc(CNC(=O)C2CCC(=O)N(CCc3ccccc3)C2)cc1 (stereo not given),-4.3%,0.4,-21.5%,-6.8,?,-24.6%[46.1 µM]
O=C(CCN1C(=O)c2ccccc2S1(=O)=O)Nc1ccc(C(=O)O)cc1,-2.4%,0.9,-3.1%,-3.2,.,.
O=C(O)CN1C(=O)/C(=C\c2ccccc2OCc2ccc(Cl)cc2Cl)SC1=S,-1.4%,15.8*,-13.5%,38.3*,9.4%[46.1 µM],-15.4%[46.1 µM]
COC(=O)c1ccc2nc(C)cc(Nc3ccccc3C)c2c1,?,0.5,?,-6.1,.,.
CCCOc1cccc(/C=N/NC(=O)c2csc(C)c2C)c1,i,14.0,-20.6%,2.3,-6.5%,-4.7%[46.1 µM]
CC(C)(C)Cc1nnc(NC(=O)CSc2ccccc2)s1,.,12.5*,.,14.1,.,.
CN(Cc1nc(-c2ccc(Cl)cc2)no1)S(=O)(=O)c1ccccc1,-5.0%,.,-0.5%,.,-17.8%[46.1 µM],-0.5%[46.1 µM]
CN(CCO)c1c2c(nc3cc(-c4cccc(F)c4)nn13)CCCC2,-10.2%,42.1*,-25.9%,45.8,0.4%,-22.6%
C=CCNC(=O)C1CC2Cn3c(nc4cc5ccccc5cc43)C2N1C (stereo not given),-19.4%,40.9*,1.4%,38.0*,.,.
Cc1nc2ccc(S(=O)(=O)NC(CC(C)C)C(=O)NCc3ccc(Cl)cc3)cc2s1 (stereo not given),-13.8%,.,-9.1%,.,-9.6%[46.1 µM],?
COc1ccc(/C=N/NC(=O)c2cc(C)oc2C)cc1OCc1ccccc1,?,12.3*,6.9%,31.6,?,?
O=C(COC(=O)c1cccc(O)c1)c1ccccc1,-14.4%,.,-7.7%,.,11.3%,16.4%
O=C(CS(=O)(=O)c1ccccc1)Nc1nc(-c2ccc(F)cc2)cs1,.,8.0,.,32.2,.,.
CCOCc1nnc(NC(=O)CSc2ccccc2)s1,i,1.5,-10.6%,-10.2,0.8%,-2.8%[46.1 µM]
Cc1ccsc1C(=O)OCc1nnc(-c2ccccc2)o1,-14.9%,.,-10.1%,.,?,0.6%
